Results as given in PubChem BioAssay (NCI).
About 83,000 compounds went through this panel and 20% of them were active in at least one assay; those are over-represented in the sample as a whole.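 Treatment: one concentration, 48 hours, 96-well format. Scoring: percent growth, with anything below 10 considered active.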 Unmarked numbers belong to inactive results. Activity calls are given as the source filed them.

Columns and labels:
Assay in all cases: NCI-60 one-dose screen, 48 h (100 = growth as untreated, 0 = no growth, -100 = all killed)
Settings in all cases: 10 µM unless noted
[1] = tested on: NCI-H23 lung
[2] = tested on: NCI-H226 lung
[3] = tested on: NCI-H322M lung
[4] = tested on: HOP-62 NSCLC
[5] = tested on: NCI-H460 lung
[6] = tested on: HOP-92 NSCLC
[7] = tested on: NCI-H522 lung
[8] = tested on: A549/ATCC NSCLC
[9] = tested on: 786-0 renal
[10] = tested on: COLO 205 colon

Row | Structure (SMILES) | growth [1] | growth [2] | growth [3] | growth [4] | growth [5] | growth [6] | growth [7] | growth [8] | growth [9] | growth [10]
1 | COc1cccc(OC)c1C(=O)N[C@@H]1C(=O)N2[C@@H]1SC(C)(C)[C@@H]2C(=O)O | 103% | 107% | 95.6% | 103% | 112% | 44.9% | 88.7% | 105% | 95.6% | 107%
2 | CN1C(=C2C(=O)OC(C)(C)OC2=O)CCC1C(=O)NCc1ccc(Cl)cc1Cl (stereo not given) | 97.9% | 79.1% | 107% | 85.4% | 100% | 85.3% | 54.2% | 79.5% | 103% | 103%
3 | c1ccc(-c2nc3sc(-c4ccccc4)cn3n2)cc1 | 83.5% | 72.2% | 88.2% | 66.7% | 93.3% | 74.4% | 80.8% | 89.6% | 105% | 94.5%
4 | CN(C)c1ccc2nc3ccc(=[N+](C)C)c([N+](=O)[O-])c-3sc2c1 | 9.52% (active) | 73.2% | 42.2% | 64.2% | 25.3% | 38.7% | 16.3% | 26.3% | 31.9% | 20.3%
5 | COc1cccc(-c2nc(-c3ccc(NC(=O)OC(C)C)cc3)[nH]c2-c2ccnc(Br)c2)c1 | 15.7% | 31.2% | 35.4% | 22.7% | 16.7% | 40.7% | 26.8% | 29% | 0.518% (active) | 25.7%
6 | COc1cc(C(=O)c2cc(C)c3[nH]c4ccc(C)cc4c3c2C)cc(OC)c1OC | 16.7% | 54.4% | 39.9% | 38.9% | 6.57% (active) | 29.2% | 19.8% | 20.9% | 19.4% | -19.2% (active)
